Vaccinia Venus = inhibitors of vaccinia virus (Venus reporter) | Potency, µM (titrated, usually from 36.5 µM), actives largely listed as inhibitors | AID 720580 | Vaccinia virus Venus reporter expression, fluorescence | 330,000 compounds, 0.46% hits; calls by dose curve; tested in A549 cells; further: nearly all actives have a fitted effect of over 30% in size
HCV inhibitor = HCV inhibition; Huh7.5.1 HCVcc-Cre infection, luciferase reporter, 44 h; Potency, µM (highest dose often 41.8 µM), hits mostly inhibitors; 340,000 compounds, 3.4% hits; AID 651820; active means well fitted inhibition curve with a large enough effect; inconclusive means small, poorly fitted or top-dose-only effect, or another doubt; inactive means no such curve, though single readings can be large or run the other way
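Cells seeded at 1,000/well and cultured 4 h, then compounds added followed by HCVcc-Cre virus (~0.5 moi). After 44 h further culture, luciferase substrate was added, plates held 15 min at room temperature, and luminescence read for 15 sec.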
VACV mCherry inh = vaccinia inhibition (mCherry reporter); 310,000 compounds, 0.63% hits; Potency, µM (top dose mostly 36.5 µM), most hits filed as inhibitors; AID 720579; Vaccinia virus mCherry reporter infection, fluorescence; calls by dose curve; tested in A549 cells; further: nearly all actives have a fitted effect of over 35% in size
Numbers stand for hits; i = inactive; ? = inconclusive; nt = no result given; [ ] = dose if it differs, or a comment. Compounds with a hit are over-represented: about 3.3% of the library has one in this group of screens.

SMILES	Vaccinia Venus	HCV inhibitor	VACV mCherry inh
COC(=O)c1ccc(NC(=O)Nc2ccc(F)cc2F)cc1	i	11.2µM	i
O=S(=O)(c1ccc2c(c1)OCCO2)N1CCN(c2ncnc3sccc23)CC1	i	1µM	?
COc1ccc2cc(C(=O)Nc3ccccc3)sc(=O)c2c1OC	i	?	i
CC(C)C[C@H]1CNC(=S)N1CC1CCCN1C[C@H](Cc1ccccc1)N1C[C@H](Cc2ccc(O)cc2)N(CC2CCCCC2)C1=S (stereo partly drawn)	?	10µM	?
Cc1cc(C)c2nc(N(CCCN(C)C)C(=O)c3ccc4c(c3)CCCC4)sc2c1	i	7.1µM	i
C[C@@H](C[C@H](N)C(=O)O)C(=O)O	i	nt	i
COc1ccc(OC)c(NC(=O)c2ccccc2NS(=O)(=O)c2cccc3cccnc23)c1	i	i	nt
COc1ccccc1CNC(=O)c1cnc2sccn2c1=O	i	10µM	i
c1ccc2c(-c3ccncc3)c[nH]c2c1	i	7.9µM	i
CCCCCCCCN1C(=O)[C@H](CC(=O)NCc2cccc(C(F)(F)F)c2)C[C@@]2(C(=O)OCC)CCC=C12	i	nt	i
C/C(=N\O)c1sc(-c2ccccc2)nc1C	i	i	i
CCn1cc(CN(C)C(=O)/C=C/c2ccc([N+](=O)[O-])cc2)c(C)n1	i	i	i
COc1cc(C2c3cc4c(cc3C(OC(C)=O)[C@H]3COC(=O)C23)OCO4)cc(OC)c1OC (stereo partly drawn)	i	nt	i
COCCNC(=O)COC(=O)C1=Cc2ccccc2OC1	i	13µM	i
CC1CCN(c2nc3c(c(=O)n(C)c(=O)n3C)n2Cc2ccccc2)CC1	i	?	20µM
CCOC(=O)c1ccc(NC(=O)CCc2nc(-c3ccccc3)no2)cc1	i	?	i
Cc1ccc(-n2ncc3c(NCCc4ccccc4)ncnc32)cc1Cl	i	nt	i
CN(C)S(=O)(=O)c1cccc(COC(=O)c2cccnc2Cl)c1	i	i	i
CCc1cn([C@H]2C[C@H](O)[C@@H](CO)O2)c(=O)[nH]c1=O	?	i[8.37 µM]	?
Cc1sc(N)nc1-c1cccc([N+](=O)[O-])c1	i	nt	i
CCOC(=O)c1ccc(NC(=O)CCc2nc(-c3ccccc3Cl)no2)cc1	nt	11µM	nt
O=C(c1cc(Cl)ccc1O)N1CCN(S(=O)(=O)c2cccs2)CC1	i	?	i
CCc1cccc(C)c1NC(=O)CN1C(=O)NC(C)(CCC(C)C)C1=O (stereo not drawn)	i	i	i
C=CCN=c1scc(C)n1/N=C/c1ccc(O)c(O)c1	i	11.2µM	i
CCOC(=O)c1c(-c2ccccc2)csc1NC(=O)CSc1ccccc1	i	i	i
SMILES	Vaccinia Venus	HCV inhibitor	VACV mCherry inh
Cc1cc(NCCCn2ccnc2)n2ncc(-c3ccccc3)c2n1	?	i	nt
CCOC(=O)C1(CCOc2ccccc2)CCN(Cc2cccc(OC)c2OC)CC1	i	28µM	i
Cc1oc2ncn(C)c(=O)c2c1C(=O)N(C)c1ccccc1F	i	nt	i
CC(=O)Nc1cccc(NC(=O)CSc2nccn2C2CCCC2)c1	i	nt	i
CC1=C(C(=O)Nc2ccccc2)C(C(C)C)n2nc(SCc3ccccc3C)nc2N1 (stereo not drawn)	i	nt	i
COc1cccc(C(Nc2ccccc2)c2ccc3ccc(C)nc3c2O)c1 (stereo not drawn)	?	nt	7.1µM
Cc1ccc(NC(=O)Cn2cc(S(=O)(=O)c3ccc(C)cc3)c(=O)c3cc4c(cc32)OCO4)cc1	i	nt	i
CCn1c2ccccc2c2cc(/C=N/NC(=O)c3ccc(O)cc3)ccc21	?	18µM	i
Cn1c(=O)[nH]c(=O)c2c1nc([N+](=O)[O-])n2Cc1ccccc1	10µM	i	?
CCc1nc2c(OCc3ccc(OC)cc3)cccn2c1N(C)C(=O)C(C)C	i	nt	i
CCCCCCCCCCCCCCCC[N+](C)(C)CC	i	?	i
CCOCCc1nn2c(=O)cc(COC(=O)c3ccc(NC(=O)c4cccs4)cc3)nc2s1	i	nt	i
COc1cc(C(=O)Nc2nc(-c3cccs3)cs2)cc(OC)c1OC	i	1.78µM	?
COc1cc2nc(N3CCCN(C)CC3)nc(N)c2cc1OC	i	nt	i
CCCCn1c(N2CCC(Cc3ccccc3)CC2)nc2c1c(=O)[nH]c(=O)n2C	?	35.5µM	nt
CC(C)C[C@H]1CNC(=S)N1C[C@H]1CCCN1C[C@H](CC(C)C)N1C[C@H](Cc2ccc(O)cc2)N(CC2CCCCCC2)C1=S	i	nt	i
Cc1c(Cl)cccc1NC(=O)CSc1nccn1C	i	i	i
O=C(O)c1ccc2c(c1)S(=O)(=O)c1cc(Cl)ccc1C2=O	i	i	i
CC(=O)c1cccc(NC(=O)c2c(F)c(F)c(F)c(F)c2F)c1	10µM	?	nt
CCOc1ccc(CCNC(=O)CCc2c(C)nc3cc(-c4ccccc4OC)nn3c2C)cc1	i[7.34 µM]	nt	i[7.34 µM]
CCN(CC)S(=O)(=O)c1ccc(N2CCOCC2)c(NC(=O)C(=O)c2c(-c3ccccc3)cc3ccccn23)c1	nt	14µM	nt
COc1ccc(Cn2c(=O)oc3ccc(C)cc32)cc1OC	nt	14µM	nt
CN(Cc1ccc(F)cc1)C(=O)c1cc(COc2ccc(-n3cncn3)cc2)on1	i	nt	i
CCn1c2ccccc2c2cnc(N=CN(C)C)c(C#N)c21	i	13µM	nt
CCOC(=O)CSc1nc(Nc2ccc3c(c2)OCO3)c2ccccc2n1	i	?	i
SMILES	Vaccinia Venus	HCV inhibitor	VACV mCherry inh
CN1CCN(c2ncnc3c2[nH]c2ccc(F)cc23)CC1	i	10µM	i
CC(C)C[C@H]1CNC(=S)N1C[C@H]1CCCN1C[C@H](Cc1ccc(O)cc1)N1C[C@H](Cc2ccccc2)N(CC2CCCCC2)C1=S	i	nt	i
CCCCCCCCCCOC(=O)Cn1c(COc2cccc(C)c2)[n+](C)c2ccccc21	?	?	i
O=C(O)C1CCCC1	i	nt	i
CCNc1nn2ccccc2c1/C=C(\C#N)C(=O)OCC	i	10µM	i
COc1cccc2c1C(=O)c1c(O)c3c(c(O)c1C2=O)CC(O)(C(C)=O)CC3OC1CC(N(C)C)C(O)C(C)O1 (stereo not drawn)	i	0.56µM	i
Cc1ccc(CN(C(=O)c2ccc(OCC(C)C)cc2)c2ccccn2)o1	i	nt	i
CN(N=O)c1ccc(/C=C2\C=Cc3ccccc32)cc1	i	nt	i
CCCCNc1ccc(/C=C2\C=Cc3ccccc32)cc1	i	nt	i
O=C(Nc1cccnc1)c1c(F)c(F)c(F)c(F)c1F	i	i	i
CCCCn1cc(S(=O)(=O)c2ccc(OC)cc2)c(=O)c2cc(CC)ccc21	i	nt	i
Cc1cc(C)c(NC(=O)CSc2nc(COc3ccccc3)nc3ccccc23)c(C)c1	?	i	11µM
CC(C)(C)C(=O)Cn1c(=N)n(Cc2ccccc2Cl)c2ccccc21	i	i	i
O=C(/C=C/c1ccco1)N(Cc1ccc(Cl)cc1)C1CCS(=O)(=O)C1 (stereo not drawn)	i	1.1µM	i
CCOC(=O)C1(CCOc2ccccc2)CCN(Cc2ccc3nonc3c2)CC1	i	10µM	i
C=C(C)Cn1c(SCC(=O)c2ccc(OC)cc2)nc2sc3c(c2c1=O)CCCC3	i	nt	i
O=C(Nc1nc(-c2cccs2)cs1)c1ccc(Cl)cc1	i	?	i
Cc1cccc(NC(=O)c2ccc(N(Cc3ccccc3)S(C)(=O)=O)cc2)c1	i	nt	i
O=[N+]([O-])/C=C/c1cn(Cc2ccc(F)cc2)c2ccccc12	i	8.91µM	?
O=C(COC(=O)Cn1[nH]c(=O)c2ccccc2c1=O)NNC(=O)c1ccc(Br)cc1	nt	i	nt

Bioassay records deposited in PubChem BioAssay by National Center for Advancing Translational Sciences (NCATS).
